Data: PubChem BioAssay (NCATS)
Where “and” joins values, the source holds several entries; their conditions need not be identical. Equal values may be shown once. Inconclusive results are not listed. Some compounds were tested as several samples or in several runs, with calls that do not always agree. Calls of active or inactive are those of the source. Unless noted, the call rests on the fitted dose curve; in most records, active means well fitted curve in the direction sought with a large enough effect; inconclusive means small, poorly fitted or top-dose-only effect, or another doubt; inactive means no such curve, though single readings can be large; an effect the other way counts as inactive or inconclusive.

Legend:
[1] = test system: Zika virus NS2B-NS3 protease; experiment: Primary screen GU AMC qHTS for Zika virus inhibitors (AID 1347154);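 further: 0% = no-inhibitor control and -100% = no-enzyme control; nearly all actives have a fitted effect of over 70% in size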
In short: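 Unlinked Zika NS2B hydrophilic domain–NS3 protease complex at 25 nM in 10 mM Tris-HCl pH 8.0, 0.01% Tween 20, with an AMC peptide substrate. Fluorescence change (340/450 nm) over 15 min at room temperature, normalized to controls, fitted to 4-parameter Hill.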

[2] = Primary qHTS for small molecule stabilizers of the endoplasmic reticulum resident proteome: Secreted ER Calcium Modulated Protein (SERCaMP) assay (AID 1508630); further: on the % scale 0 is the no-effect control and ±100 the full control effect
In short: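 The SH-SY5Y reporter protocol was run at 3 concentrations up to 38.3 uM (primary) or 11 concentrations (follow-up): 16 h compound, 100 nM thapsigargin for 4 h, then extracellular luciferase luminescence.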

[3] = molecular target: Cytochrome P450 1A2 (Homo sapiens) (UniProt P05177); experiment: p450-cyp1a2 (AID 410; calls by dose curve; further: potency means the concentration at half of the fitted maximal effect;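 on activity change, negative = inhibition: -100% = full effect of reference inhibitor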)
Sequence of Cytochrome P450 1A2 (Homo sapiens) (P05177 whole entry, looked up): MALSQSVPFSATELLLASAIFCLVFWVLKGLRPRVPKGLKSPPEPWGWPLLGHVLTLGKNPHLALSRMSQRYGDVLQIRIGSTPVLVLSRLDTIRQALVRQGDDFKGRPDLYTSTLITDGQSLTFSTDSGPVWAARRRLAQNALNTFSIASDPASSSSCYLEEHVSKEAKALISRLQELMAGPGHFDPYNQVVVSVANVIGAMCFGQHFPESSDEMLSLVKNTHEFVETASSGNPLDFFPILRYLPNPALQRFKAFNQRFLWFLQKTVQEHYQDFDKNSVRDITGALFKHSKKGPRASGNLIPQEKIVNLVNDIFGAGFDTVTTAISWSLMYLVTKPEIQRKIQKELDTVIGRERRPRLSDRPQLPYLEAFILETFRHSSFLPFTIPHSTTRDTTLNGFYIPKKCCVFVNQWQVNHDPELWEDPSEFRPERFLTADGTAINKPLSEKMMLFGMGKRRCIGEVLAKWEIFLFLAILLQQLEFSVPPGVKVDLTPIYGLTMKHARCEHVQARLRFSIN
In short: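 O-Demethylation of luciferin 6' methyl ether by human CYP1A2 is monitored as luciferase luminescence. Substrate sits at Km (100uM); enzyme is 20nM. Values are scaled to 57 uM furafylline as maximal inhibition.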

[4] = molecular target: Glucocorticoid receptor (Homo sapiens) (UniProt P04150); experiment: GR-GFP Redistribution (AID 450;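 active means compounds whose dose series gives a full or clear partial fitted curve of increased nuclear translocation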; further: potency means the concentration at half of the fitted maximal effect); conditions: U2OS GR-GFP nuclear translocation, laser cytometry, 2 h
Sequence of Glucocorticoid receptor (Homo sapiens) (P04150 whole entry, looked up, the tested form may be a part): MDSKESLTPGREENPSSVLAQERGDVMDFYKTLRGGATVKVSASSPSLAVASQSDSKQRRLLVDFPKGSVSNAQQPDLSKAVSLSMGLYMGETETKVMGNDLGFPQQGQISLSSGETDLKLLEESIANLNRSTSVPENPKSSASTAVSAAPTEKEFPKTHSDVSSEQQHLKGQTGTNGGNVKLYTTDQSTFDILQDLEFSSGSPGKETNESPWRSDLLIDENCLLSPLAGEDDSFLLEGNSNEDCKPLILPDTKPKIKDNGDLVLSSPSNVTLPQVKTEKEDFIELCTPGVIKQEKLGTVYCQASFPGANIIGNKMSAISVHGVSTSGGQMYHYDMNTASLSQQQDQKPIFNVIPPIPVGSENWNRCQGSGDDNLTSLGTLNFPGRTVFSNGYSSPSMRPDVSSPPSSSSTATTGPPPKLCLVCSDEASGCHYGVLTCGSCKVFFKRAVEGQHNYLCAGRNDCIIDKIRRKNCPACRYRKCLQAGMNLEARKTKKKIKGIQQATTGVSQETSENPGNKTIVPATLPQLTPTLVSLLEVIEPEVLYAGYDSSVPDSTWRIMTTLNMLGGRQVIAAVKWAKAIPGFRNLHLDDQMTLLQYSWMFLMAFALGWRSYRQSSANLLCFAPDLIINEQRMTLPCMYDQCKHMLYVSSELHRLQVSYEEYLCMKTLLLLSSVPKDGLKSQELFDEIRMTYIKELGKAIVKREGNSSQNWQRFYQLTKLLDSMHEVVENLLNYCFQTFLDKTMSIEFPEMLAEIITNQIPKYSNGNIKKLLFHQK

[5] = molecular target: Glucocorticoid receptor (Homo sapiens) (UniProt P04150); experiment: GR-EFC Redistribution (AID 451; calls by dose curve; further: potency means the concentration at half of the fitted maximal effect); conditions: CHO-K1 GR-EFC translocation, beta-gal luminescence, 2 h
In short: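 CHO-K1 cells expressing nuclear EA and GR-ED fragments of b-gal; compounds titrated up to 46 uM final, 2 h at 37 C. GR nuclear translocation read as complemented b-gal luminescence after 1 h RT detection.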

[6] = molecular target: Mitogen-activated protein kinase 10 (Mus musculus) (UniProt Q61831); experiment: JNK3 AlphaScreen Assay (AID 530; active means well fitted curve in either direction with a large enough effect, not every such curve was filed as active;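 further: kinase came from lysate of stimulated human HepG2 cells; signal reports phosphorylation of biotinylated GST-cJun 1-79 at Ser73 with 10 µM ATP; on the % scale 0 is the no-effect control and ±100 the full control effect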)
In short: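 Activity was read by AlphaScreen after JNK3-containing HepG2 lysate (cytokine pre-activated) phosphorylated biotinylated GST-cJun with 10 uM ATP at room temperature. Phospho-Ser73 cJun antibody with Protein-A acceptor beads provided detection.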

[7] = qHTS Assay for Lipid Storage Modulators (AID 1519; calls by dose curve); conditions: Drosophila S3 cells, BODIPY lipid droplet/cell ratio, laser cytometry, cells loaded with oleic acid; for activity change, negative = inhibition: at 57.5 µM (top of the series)
In short: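 Cells seeded at 5,000 per well were treated with compounds over a concentration series and loaded with oleic acid (400 uM, as added). Lipid droplet fluorescence (488 nm excitation, 500-530 nm channel) was read by laser-scanning cytometry and normalized to 20 uM Triacsin C.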

[8] = molecular target: DNA dC->dU-editing enzyme APOBEC-3G (Homo sapiens) (UniProt Q9HC16); experiment: qHTS for inhibitors of Vif-A3G interactions: Validation (AID 588379); further: 0% is about no effect
Sequence of DNA dC->dU-editing enzyme APOBEC-3G (Homo sapiens) (Q9HC16 whole entry, looked up): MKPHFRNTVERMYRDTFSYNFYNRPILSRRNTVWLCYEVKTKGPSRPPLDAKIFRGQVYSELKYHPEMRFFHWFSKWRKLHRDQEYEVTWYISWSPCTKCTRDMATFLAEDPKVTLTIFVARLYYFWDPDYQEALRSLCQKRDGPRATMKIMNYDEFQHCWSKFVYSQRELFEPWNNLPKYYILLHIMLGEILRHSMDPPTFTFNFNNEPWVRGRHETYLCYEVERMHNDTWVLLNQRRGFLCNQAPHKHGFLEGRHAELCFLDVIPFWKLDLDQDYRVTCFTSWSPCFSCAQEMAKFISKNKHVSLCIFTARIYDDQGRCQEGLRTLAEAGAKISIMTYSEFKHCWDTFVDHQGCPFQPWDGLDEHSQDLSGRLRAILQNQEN
In short: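 Yellow fluorescence (Ex 488, Em 500-530) of Vif-coexpressing HeLa A3G-eYFP cells, scanned by Acumen cytometer, reports blocked A3G degradation. Cells plated at 700/well overnight at 37 deg C before compound addition, then a further overnight compound incubation at 37 deg C.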

[9] = molecular target: Ubiquitin carboxyl-terminal hydrolase 1 (Homo sapiens) (UniProt O94782); experiment: Inhibitors of USP1/UAF1: Pilot qHTS (AID 504865);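 further: rhodamine fluorescence freed from ubiquitin-rhodamine substrate followed over time; top concentration of the series differs between compounds; on the % scale 0 is the no-effect control and ±100 the full control effect; nearly all actives have a fitted effect of over 35% in size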
In short: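 Deubiquitinase activity followed as kinetic rhodamine fluorescence release from 150 nM Ub-Rho. 1 nM USP1/UAF1 with compound, after 15 min room-temperature preincubation, in HEPES pH 7.8 buffer containing TCEP, EDTA, BSA and Tween-20.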

[10] = AP1 Signaling Pathway (AID 357; active means well fitted curve in either direction with a large enough effect, not every such curve was filed as active;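 further: ME-180 reporter cells stimulated with EGF at its EC50 level; on the % scale 0 is the no-effect control and ±100 the full control effect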); conditions: ME-180 (cervical carcinoma) AP-1-bla reporter, EGF-induced, beta-lactamase ratio, 5 h; at 38 µM (top of the series)
In short: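 Beta-lactamase reporter under AP-1 response element, ME-180 background. Stimulus: EC50 EGF. Compound exposure 5 h, 37 °C. Detection: CCF4, 2.5 h RT, 460/530 nm. Values: AC50 from titration.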

[11] = NFAT Signaling Pathway (AID 444; active means well fitted curve in either direction with a large enough effect, not every such curve was filed as active;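 further: carbachol stimulus at about its EC50 of 1 µM final; on the % scale 0 is the no-effect control and ±100 the full control effect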); conditions: Jurkat NFAT-bla M1, carbachol, beta-lactamase ratio, 5 h; at 38 µM (top of the series)
In short: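 Jurkat cells with NFAT-driven β-lactamase reporter and co-expressed M1 receptor, stimulated with carbachol (final 1 uM, ~EC50), compound titration, 5 h at 37 °C. CCF4 loaded 1 h at RT; 460/530 nm ratio gave %activity and AC50.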

[12] = molecular target: 3',5'-cyclic-AMP phosphodiesterase 4B (Homo sapiens) (UniProt Q07343); experiment: qHTS Assay for Inhibitors of PDE-IV (AID 607; active means well fitted activation curve with a large enough effect in the main read-out, with a control signal flat, not every such curve was filed as active; further: % of control where 0% means no effect)
Sequence of 3',5'-cyclic-AMP phosphodiesterase 4B (Homo sapiens) (Q07343 whole entry, looked up): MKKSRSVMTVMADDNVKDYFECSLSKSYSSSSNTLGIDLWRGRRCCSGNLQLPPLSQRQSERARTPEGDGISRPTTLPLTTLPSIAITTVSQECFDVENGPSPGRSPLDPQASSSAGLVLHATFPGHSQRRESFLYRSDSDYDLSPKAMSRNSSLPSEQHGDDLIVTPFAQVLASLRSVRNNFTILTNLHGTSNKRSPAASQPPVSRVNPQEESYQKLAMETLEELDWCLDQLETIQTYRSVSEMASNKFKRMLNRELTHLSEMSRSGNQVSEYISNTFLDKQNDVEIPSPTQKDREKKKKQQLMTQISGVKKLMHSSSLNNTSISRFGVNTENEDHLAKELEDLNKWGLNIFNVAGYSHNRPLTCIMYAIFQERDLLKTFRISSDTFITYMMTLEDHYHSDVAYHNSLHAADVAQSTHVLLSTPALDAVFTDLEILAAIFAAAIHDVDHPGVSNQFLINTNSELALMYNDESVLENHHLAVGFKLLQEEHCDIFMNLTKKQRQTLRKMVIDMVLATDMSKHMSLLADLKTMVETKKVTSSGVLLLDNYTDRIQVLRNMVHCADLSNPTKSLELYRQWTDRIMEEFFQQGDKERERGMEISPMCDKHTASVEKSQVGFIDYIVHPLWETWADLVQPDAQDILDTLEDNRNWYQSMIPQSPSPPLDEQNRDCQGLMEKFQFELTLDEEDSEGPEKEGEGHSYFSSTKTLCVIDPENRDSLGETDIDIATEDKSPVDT
In short: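 HEK293 ACTOne cells with CNG channel (1000/well), endogenous PDE4; membrane potential dye, compounds up to 22.9 uM final. Fluorescence Ex 535/Em 590; RO 20-1724 (100 uM final) as reference.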

[13] = molecular target: Guanine nucleotide-binding protein G(i) subunit alpha-1 (Homo sapiens) (UniProt P63096); experiment: qHTS Assay for Inhibitors of RGS12 GoLoco Motif Activity (Green Fluorophore) (AID 879);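 further: 0% = labeled peptide with Gαi1 and full inhibition = labeled peptide alone without protein; negative values mean loss of peptide binding seen as reduced polarization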
Sequence of Guanine nucleotide-binding protein G(i) subunit alpha-1 (Homo sapiens) (P63096 whole entry, looked up): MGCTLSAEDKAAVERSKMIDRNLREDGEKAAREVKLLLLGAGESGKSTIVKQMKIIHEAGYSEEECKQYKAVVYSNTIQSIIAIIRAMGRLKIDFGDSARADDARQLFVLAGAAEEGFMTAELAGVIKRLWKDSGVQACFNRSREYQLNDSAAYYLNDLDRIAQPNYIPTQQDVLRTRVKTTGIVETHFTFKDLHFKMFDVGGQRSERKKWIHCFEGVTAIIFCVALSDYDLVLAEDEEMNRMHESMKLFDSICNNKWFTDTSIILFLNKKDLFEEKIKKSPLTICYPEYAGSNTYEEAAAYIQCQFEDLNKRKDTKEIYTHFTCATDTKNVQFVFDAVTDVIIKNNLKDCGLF
In short: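 A drop in FITC polarization marked displacement of the FITC-tagged RGS12 GoLoco peptide (10 nM) from Gαi1 (50 nM). Compounds were incubated 10 min at room temperature in Tris pH 7.5 buffer containing 150 mM NaCl, 0.1 mM GDP and 0.05% NP40; unlabeled peptide titration served as control.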

[14] = molecular target: Cytochrome P450 2C9 (Homo sapiens) (UniProt P11712); experiment: qHTS Assay for Inhibitors and Substrates of Cytochrome P450 2C9 (AID 883); further: on the % scale 0 is the no-effect control and ±100 the full control effect; nearly all actives have a fitted effect of over 60% in size
In short: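 Signal: luciferase luminescence reporting luciferin produced by CYP2C9. Conditions: 10nM enzyme, Luciferin-H 100uM at KM, 25mM KPO4, 37C, 60 min NADPH-driven reaction. Reference: 57uM sulphaphenazole as 100% inhibition.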

[15] = molecular target: Cytochrome P450 3A4 (Homo sapiens) (UniProt P08684); experiment: qHTS Assay for Activators of Cytochrome P450 3A4 (AID 885); further: nearly all actives have a fitted effect of over 65% in size
In short: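 Human CYP3A4 dealkylates Luciferin-PPXE to luciferin, which luciferase detection converts to light. Substrate was at its KM (25uM), buffer 200mM KPO4, reaction 60 min at RT.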

[16] = molecular target: Cytochrome P450 2D6 (Homo sapiens) (UniProt P10635); experiment: qHTS Assay for Inhibitors and Substrates of Cytochrome P450 2D6 (AID 891);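 further: luciferin methyl ether substrate demethylated by CYP2D6 with NADPH regeneration; on the % scale 0 is the no-effect control and ±100 the full control effect; nearly all actives have a fitted effect of over 60% in size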
In short: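 Luminescent read-out of luciferin formed by 5 nM human CYP2D6 demethylating 30 uM Luciferin-ME EGE (Km level) over 60 min at room temperature after NADPH regeneration addition. Data normalized to full inhibition by 1.43 uM quinidine.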

[17] = molecular target: Cytochrome P450 2C19 (Homo sapiens) (UniProt P33261); experiment: qHTS Assay for Inhibitors and Substrates of Cytochrome P450 2C19 (AID 899); further: on the % scale 0 is the no-effect control and ±100 the full control effect; nearly all actives have a fitted effect of over 60% in size
In short: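 Signal comes from luciferase acting on luciferin released by CYP2C19-mediated hydroxylation of Luciferin-H EGE, 10uM (KM). Assay mix: 5nM enzyme, 50mM KPO4; 60 min at 37C with NADPH regeneration. Data normalized against 57uM ketoconazole.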

[18] = qHTS Assay for Identification of Small Molecule Agonists for Thrombopoietin (TPO) Signaling Pathway (AID 917); further: on the % scale 0 is the no-effect control and ±100 the full control effect
In short: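 Luciferase reporter (Glycoprotein IIb promoter) in IL-3-deprived Ba/F3 cells carrying human TPO receptor; compounds co-added with 26 pM TPO, incubated 24 h, 37 C. Steadylite luminescence measured after 10 min.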

[19] = molecular target: Muscarinic acetylcholine receptor M1 (Rattus norvegicus) (UniProt P08482); experiment: qHTS Assay for Antagonists of Acetylcholine Muscarinic M1 Receptor: Kinetic Measurement of Intracellular Calcium Response (AID 943);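 further: Fluo-4 calcium signal as peak divided by basal fluorescence over 4 min; nearly all actives have a fitted effect of over 75% in size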
Sequence of Muscarinic acetylcholine receptor M1 (Rattus norvegicus) (P08482 whole entry, looked up): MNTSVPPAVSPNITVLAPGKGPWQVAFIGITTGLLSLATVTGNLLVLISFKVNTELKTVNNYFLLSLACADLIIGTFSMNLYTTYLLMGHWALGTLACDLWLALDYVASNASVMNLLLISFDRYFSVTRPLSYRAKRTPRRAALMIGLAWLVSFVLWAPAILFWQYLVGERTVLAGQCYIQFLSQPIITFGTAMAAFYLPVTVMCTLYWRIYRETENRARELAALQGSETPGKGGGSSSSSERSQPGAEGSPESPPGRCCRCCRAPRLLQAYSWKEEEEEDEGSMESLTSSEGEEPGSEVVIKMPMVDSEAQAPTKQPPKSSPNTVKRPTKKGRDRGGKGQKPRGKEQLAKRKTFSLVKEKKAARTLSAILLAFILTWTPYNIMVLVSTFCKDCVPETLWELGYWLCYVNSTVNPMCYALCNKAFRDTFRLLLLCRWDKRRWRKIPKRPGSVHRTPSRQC
In short: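 Antagonism is measured as inhibition of the carbachol-evoked calcium rise in CHO cells transfected with rat M1. Cells are dye-loaded, exposed to compound for 10 min, then stimulated with 100 nM carbachol (EC80).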

[20] = molecular target: Muscarinic acetylcholine receptor M1 (Rattus norvegicus) (UniProt P08482); experiment: qHTS Assay for Antagonists of Acetylcholine Muscarinic M1 Receptor: Measurement of IP-One Response (AID 944); further: nearly all actives have a fitted effect of over 75% in size
In short: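 Antagonist mode with rat M1 receptor transfected into CHO cells. Compound is added first for 10 min, carbachol at its EC80 follows for 30 min, and lysis reagents then allow TR-FRET detection of accumulated IP1.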

[21] = molecular target: Pyruvate kinase (Leishmania mexicana) (UniProt Q27686); experiment: qHTS Validation Assay for Inhibitors of Leishmania Mexicana Pyruvate Kinase (AID 945);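 further: 0% = DMSO only neutral control wells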
Sequence of Pyruvate kinase (Leishmania mexicana) (Q27686 2-499 E452W): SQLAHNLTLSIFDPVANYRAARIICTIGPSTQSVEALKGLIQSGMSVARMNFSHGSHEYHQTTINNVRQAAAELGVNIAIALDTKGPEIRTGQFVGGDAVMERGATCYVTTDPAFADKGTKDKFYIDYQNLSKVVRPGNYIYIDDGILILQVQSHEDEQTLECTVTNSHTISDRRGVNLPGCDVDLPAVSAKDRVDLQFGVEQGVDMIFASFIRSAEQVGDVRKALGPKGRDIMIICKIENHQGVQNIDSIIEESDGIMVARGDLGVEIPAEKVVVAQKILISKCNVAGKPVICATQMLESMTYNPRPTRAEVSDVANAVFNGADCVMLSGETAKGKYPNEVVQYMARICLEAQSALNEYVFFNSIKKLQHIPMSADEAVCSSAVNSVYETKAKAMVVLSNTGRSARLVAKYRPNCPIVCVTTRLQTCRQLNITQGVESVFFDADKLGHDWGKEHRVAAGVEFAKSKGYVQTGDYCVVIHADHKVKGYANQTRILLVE
In short: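 Mutant LmPYK (E451W), 0.2 nM, plus 0.5 mM PEP and 0.1 mM ADP in 50 mM imidazole pH 7.2 containing 0.01% Tween 20 and 0.05% BSA. Incubated 1 h at room temperature; luminescence via PKLight, normalized to DMSO.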

[22] = molecular target: Pyruvate kinase PKM (Homo sapiens) (UniProt P14618); experiment: qHTS Assay for Activators of Human Muscle Pyruvate Kinase (AID 954; active means well fitted curve in the direction sought with a large enough effect, not every such curve was filed as active;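 further: 0% = uninhibited enzyme and -100% = no enzyme or full thiadiazolimine inhibition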)
Sequence of Pyruvate kinase PKM (Homo sapiens) (P14618 whole entry, looked up): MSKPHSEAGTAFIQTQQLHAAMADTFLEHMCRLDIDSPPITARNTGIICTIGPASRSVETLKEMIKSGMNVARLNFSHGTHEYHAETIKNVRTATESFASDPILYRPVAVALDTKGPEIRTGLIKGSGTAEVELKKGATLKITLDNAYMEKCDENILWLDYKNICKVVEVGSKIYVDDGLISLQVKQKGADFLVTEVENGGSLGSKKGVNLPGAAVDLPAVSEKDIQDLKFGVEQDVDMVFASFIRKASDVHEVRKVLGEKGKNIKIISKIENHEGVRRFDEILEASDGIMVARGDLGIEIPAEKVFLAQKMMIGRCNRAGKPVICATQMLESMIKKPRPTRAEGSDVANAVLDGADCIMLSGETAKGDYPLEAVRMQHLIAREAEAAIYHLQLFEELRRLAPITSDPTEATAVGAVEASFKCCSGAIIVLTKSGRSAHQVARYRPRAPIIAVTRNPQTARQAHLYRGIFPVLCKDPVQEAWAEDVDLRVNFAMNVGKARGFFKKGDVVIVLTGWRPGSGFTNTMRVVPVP
In short: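 Compound pinned into substrate mix (0.5 mM PEP, 0.1 mM ADP), then 0.1 nM PKM2 added; 1 h, RT. Stop/detection luciferase reagent added, luminescence read. Normalized to no-inhibition and no-enzyme or reference-inhibitor controls.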

[23] = molecular target: Alpha-galactosidase A (Homo sapiens) (UniProt P06280); experiment: Counterscreen for Glucocerebrosidase Inhibitors: qHTS Assay for Human alpha-Galactosidase at pH 4.5 (AID 992); further: 0% is about no effect
Sequence of Alpha-galactosidase A (Homo sapiens) (P06280 whole entry, looked up): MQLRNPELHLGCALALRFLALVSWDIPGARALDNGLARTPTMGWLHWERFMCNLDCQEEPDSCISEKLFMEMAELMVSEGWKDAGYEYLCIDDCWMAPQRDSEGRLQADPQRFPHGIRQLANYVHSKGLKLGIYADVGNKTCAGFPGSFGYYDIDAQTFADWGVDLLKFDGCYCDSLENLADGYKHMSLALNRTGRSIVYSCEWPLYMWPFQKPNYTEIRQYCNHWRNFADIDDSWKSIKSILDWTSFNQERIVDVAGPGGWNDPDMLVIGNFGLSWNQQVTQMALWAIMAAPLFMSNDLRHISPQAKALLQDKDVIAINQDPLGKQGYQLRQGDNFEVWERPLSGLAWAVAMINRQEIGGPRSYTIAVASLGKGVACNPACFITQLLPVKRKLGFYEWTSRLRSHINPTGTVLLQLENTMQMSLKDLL
In short: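 Steps: enzyme (2 nM final), then compound across 0.7 nM to 77 uM, then 80 uM fluorogenic galactopyranoside substrate; incubate 20 min at room temperature; quench at pH 10; measure fluorescence at 365/440 nm.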

[24] = molecular target: alpha-glucosidase (Oryza sativa, rice) (UniProt Q653V4); experiment: Counterscreen for Glucocerebrosidase Inhibitors: qHTS Assay for Rice alpha-Glucosidase at pH 5.0 (AID 997);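 further: 0% = full activity with enzyme and -100% = basal without enzyme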
In short: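 Endpoint fluorogenic assay at pH 5.0: compounds (0.7 nM to 77 uM) titrated against 4 nM rice enzyme and 400 uM 4-MU-alpha-glucoside for 20 min at room temperature; NaOH/glycine stop, read ex 365/em 440 nm, Hill-fitted AC50.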

[25] = measured here: cell count channel max response
[26] = measured here: lipid channel max response

CCCCCCCCCCCCCCCCCCc1ccc(C(=O)/C=C/C(=O)O)cc1
inactive: Potency [1] | Potency [2]

O=C(O)[C@H]1CCCN1
inactive: Potency [1] | Potency [2]

CCCCC/C=C\C/C=C\CCCCCCCC(N)=O
inactive: activity change, negative = inhibition [1] 15% [at 6.83 µM] | activity change, negative = inhibition [2] -21% [at 3.88 µM]

N#Cc1cc2[nH]c(=O)c(=O)[nH]c2cc1[N+](=O)[O-]
inactive: Potency [4] > 46 µM | Potency [5] > 46 µM | Potency [6] | activity change, negative = inhibition [7] 2.55% | Potency [8] | Potency [1] | Potency [2]
17.2%: max response [7, 26]
active: Potency [3] 31.6 µM
12.9%: max response [7, 25]

CCC(=O)O[C@H](CC(=O)O)C[N+](C)(C)C
inactive: Potency [3] | Potency [4] > 46 µM | Potency [5] > 46 µM | activity change, negative = inhibition [7] 3.1% | Potency [9] | Potency [8] | Potency [1] | Potency [2]
-8.23%: max response [7, 25]
-5.22%: max response [7, 26]

NC[C@](O)(CS(=O)(=O)O)c1ccc(Cl)cc1
11.5%: max response [7, 25]
inactive: activity change, negative = inhibition [10] 6.15% | activity change, negative = inhibition [11] -5.4% | Potency [4] > 46 µM | Potency [5] > 46 µM | Potency [6] | Potency [12] | outcome [13] | Potency [14] | Potency [15] | Potency [16] | Potency [17] | Potency [18] | Potency [19] | Potency [20] | Potency [21] | outcome [22] | outcome [23] | outcome [24] | activity change, negative = inhibition [7] -5.03% | Potency [8] | Potency [1] | Potency [2]
9.5%: max response [7, 26]
inactive and 31.6 µM (active): Potency [3]

CC(C)(C)NC[C@H](O)COc1cccc2[nH]c(=O)[nH]c12
inactive: activity change, negative = inhibition [10] -7.21% | Potency [3] | Potency [4] > 46 µM | Potency [5] > 46 µM | Potency [6] | Potency [12] | outcome [13] | Potency [20] | Potency [21] | outcome [22] | outcome [23] | outcome [24] | activity change, negative = inhibition [7] -4.86% | Potency [8] | Potency [1] | Potency [2]
-5.55%: max response [7, 26]
-1.97%: max response [7, 25]

NCCC(=O)O
-17.6%: max response [7, 25]
-21.9%: max response [7, 26]
inactive: Potency [3] | Potency [4] > 46 µM | Potency [5] > 46 µM | Potency [6] | Potency [12] | activity change, negative = inhibition [7] -2.51% | Potency [9] | Potency [8] | Potency [1] | Potency [2]
